Data on 69 sequences can be found in PubChem BioAssay AID1508600 (Functional Genomics Laboratory (NCATS/FGL), 2020).

In all, about 53,000 sequences went through this assay and about 3,700 (7%) were called active.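 Rule for the calls: active = gene knockdowns whose robust z-score for IL-1 alpha signal is at least 2 or at most -2, so actives lie on both sides; inactive = the rest.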 The sample as a whole holds a higher share of actives than the screen did.

The experiment is described as follows: Components of the Cytosolic LPS Sensing Pathway: Gene Identification via Genome-wide siRNA Screen.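 Note: robust z of the log signal after scaling to non-targeting control siRNA wells of the plate.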 The following applies: RAW264.7 macrophages, IL-1a HTRF, actives lie on both sides, screened at 100 nM (by protocol), cells primed 5 h with Pam3CSK4 first. Summed up:
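Using IL-1a HTRF as read-out, the screen measured release from RAW264.7 cells after 48h siRNA knockdown (100 nM), 5 h Pam3CSK4 priming and 24 h cytosolic LipidA. Values were expressed relative to negative-control wells as robust z-scores.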
Background: TR-FRET usually uses a lanthanide donor and a delayed reading to cut background.
For the sequence GGCAGUUAGUAAGUUUAAATT against Eif5a2, the z-score was 1.22 (inactive).

Regarding GGUGACAAACCGAUACUUGTT against Cope, the z-score is -0.966 (inactive). GGUGGUACGCAAUCAAAAGTT against Galnt17: the z-score was 2.46 (active).

On to GGGAUAGGGUUCAAUUAGGTT against Bcl2l13, for which the z-score is 0.231 (inactive). Regarding GCUUUGAGAGGUGUUGAUATT against Gm6116, the z-score is -0.864 (inactive).

For the sequence GGUACGGUGUUUUGGAUACTT against Fam174a, the z-score was 0.00664 (inactive). Take GGAAGCAUUGAUUUUCAUCTT against Prok2: the z-score was 1.82 (inactive). Take GGAGCAGGUAAACAUGUCUTT against Fpr-rs7: the z-score was -0.218 (inactive). Turning to GGAACAACUUGAUACCUCUTT against Trim44, the z-score was -0.89 (inactive). In the case of CCUACCACAACAUGUAUCCTT against S100a11, the z-score is 2.25 (active).

For the sequence GGUUGUUGGAAAAGAUGAATT against Ids, the z-score was -1.55 (inactive). With GCAGACAGCUUCUCACUAUTT against Tmem114, the z-score is -0.431 (inactive). The result for GGAAACUCCGUCCCAAUUGTT against Trim68 reads 1.39 (inactive); that for GCCCUGAUGCAAGCUUGUGTT against Gprin3, 0.193 (inactive); that for GCAGAAAAACAUCCACGACTT against Spn, -2.01 (active). The result for GGUGGACUUAUAUGGUUUUTT against St3gal1 reads 0.408 (inactive); that for GGAGUUAAACAAACAGAGUTT against Psma6, -0.855 (inactive). Regarding CCAAAAGUGGAGAGCGACATT against Cnrip1, the z-score is -1.32 (inactive).

Take GGCGGUGGAGGUGAUAUAUTT against Dennd6a: the z-score is -2.01 (active). As for GCUCCGGAAAUUGGCAUCATT against Ppp1r10, the z-score is -1.5 (inactive).

As for GCUGAAGUAGGGUUUAUUATT against Gdap10, the z-score was 0.786 (inactive). The result for GGAGAUACUAUGUUGCAUUTT against Fgf9 reads 0.537 (inactive); that for GGACACAAGCCUAUUCCAATT against Rffl, 1.59 (inactive). For CCUAGAUUAAAUACUCGGATT against Saxo2, the z-score was 1.45 (inactive). Regarding GGACAACACCCUGAUGAUATT against Vmn1r208, the z-score was -1.07 (inactive). For the sequence GGAAAGUCAGGAUGAAUAUTT against Cst9, the z-score is 0.0511 (inactive). For GGAUUUGGAAAAUUGAUGCTT against Ahi1, the z-score is 0.97 (inactive). Turning to GGCGAAUUGAAGGAGACCATT against Tmod3, the z-score is 2.54 (active). As for GGCAGCUGAAGAUUAUGGATT against Tagln, the z-score is 0.837 (inactive). The same measure for CGAGUUUGACCGGACCAUCTT against Ssna1: 2.44 (active); for CCAAACUUUUGUGGAACAGTT against Galnt9: 0.0294 (inactive); for GGAACUUUUGGCCAGCAAGTT against Opa1: 1.59 (inactive). GGUUAAAAUUGGCUAAAUGTT against Sertm1: the z-score is 1.5 (inactive). For the sequence CGUGUCAUACAGGUGUGGUTT against Lhx8, the z-score was 2.11 (active). In the case of GGGCUCAUUGCUAAAACACTT against Sgcg, the z-score was -0.221 (inactive). On to GGAAUAUGUGUGGACUAGATT against Tor3a, for which the z-score was -0.265 (inactive). Regarding CGACCUGACUUUUCUUAGGTT against Dynlrb2, the z-score was 0.855 (inactive). Regarding GCUCAAAUCGUACAAGUGUTT against Panx1, the z-score was 0.214 (inactive).

For GGCCAAAGGCAUCAGGCAUTT against Gsto2, the z-score is -1.7 (inactive).

In the case of ACCUUUGUCCUUUUGUUGUTT against Defb15, the z-score is 2.01 (active). For GGAUAAUUUAAACAUGGGATT against Cd276, the z-score is -1.08 (inactive).

For GGUGUGGAGUAUGUAUGCUTT against Aplp1, the z-score is -1.11 (inactive). Turning to CCGAAUACGUGAAGACGCATT against Slc25a1, the z-score is -0.967 (inactive).

Regarding GCCGCUACCUAUGAUGUCCTT against Kcne4, the z-score is 0.385 (inactive). Regarding GGUUUUUAACCAAACAUGATT against Actr3, the z-score is -0.784 (inactive).

As to GCUAAUGGUCCAUUGAUAUTT against Btn2a2, the z-score was 0.229 (inactive).

Regarding GCAAAUAAGAUUGCGUCUGTT against Cpa2, the z-score was 2.89 (active). The same measure for GGUCCAUCAGGAAAAUCAATT against Obox6: 0.0445 (inactive).

Turning to CCACGAUAGCACCUAUUUUTT against Gucy2c, the z-score was -0.405 (inactive). For GGAAGGAGGGUAUGUGGUUTT against Lgals9, the z-score is -0.346 (inactive). The result for GCGGUGCCAAAGGUAUUAATT against Rad51ap1 reads -0.0801 (inactive); that for CGCAGUGAUUAUGACCUCCTT against Thegl, -2.34 (active); that for GGAUGAAGACCUUGAACGGTT against Slc28a3, 1.48 (inactive). Regarding GGCCUACCUGGUUGAGAAATT against Spam1, the z-score is 1.44 (inactive).

Take GGAAGAGAAGUUGUCCAAATT against Creld1: the z-score is 0.477 (inactive). Take GGUUAUCAAACAGGUGUUGTT against Aldh3b1: the z-score was 2.22 (active). As to GGCUUCAGUGAUGAAUGAATT against Tor1aip1, the z-score is -0.594 (inactive). The same measure for GGCUUUGUCUACACUUUCATT against Olfr1308: -1.02 (inactive). Consider CGUGUGUGUCAUGUUACGGTT against Dusp2, for which the z-score was -0.901 (inactive). GGAUUUGACCAGUAUAAGUTT against Ptgs2: the z-score is -1.05 (inactive). Regarding GGAGAAAGCCUUCCUUAGUTT against Trpc5, the z-score was -0.115 (inactive). CCUAGAGGAUUCAGAUCAATT against Pnmal1: the z-score was 2.24 (active).

For ACUGUCAUGCACCCUAAAGTT against Olfr132, the z-score is 0.369 (inactive). As for GGAACUGGGUCCUCAUUCCTT against Capn1, the z-score is -1.6 (inactive). Turning to GGGACUUAUGUACAACUUCTT against Idua, the z-score is 1.53 (inactive). Regarding GGCACUUCUUAAUCCCACATT against Nfe2, the z-score was -2.41 (active).

As for GCCAACGAGAGUAAACACGTT against 5930403N24Rik, the z-score is -0.0706 (inactive). CGCGUGAUUGAUGUUUUACTT against Atxn10: the z-score was 0.793 (inactive). As for GGUUAGUUCCUUAAAUUCCTT against BC016579, the z-score is 1.21 (inactive).
